Data on five compounds can be found in PubChem BioAssay.

The nature of experiment [1]: anti-His antibody binders, primary screen, artefact control for SMM control protein annotation, biochemical, small-molecule microarray, 635 nm fluorescence (AID 1128).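 Further: score merges feature fluorescence with signal-to-noise for each printed compound spot.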 The conditions noted are these: anti-His Alexa647 antibody binding, higher = more signal.
Experiment [2] deals with Human papillomavirus type 1a E7 protein (residues 1-88). Description: HPV1a E7 small-molecule binders, primary screen, biochemical, small-molecule microarray, residues 1-88, 635 nm (AID 1129). Particulars: small-molecule microarray binding, fluorescence 635 nm; higher = more signal.
In experiment [3] the target is Focal adhesion kinase 1 (Homo sapiens) (UniProt Q05397). Description: small-molecule microarray binders of FAK, primary screen, biochemical, 635/667 nm fluorescence, BSA, DTT (AID 1130).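 Further: composite of spot emission at 667 nm and signal to noise over triplicate slides.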 The conditions noted are these: PTK2 binding, 635 nm fluorescence, higher = more signal.
Chain of Focal adhesion kinase 1 (Homo sapiens) (Q05397 whole entry, looked up): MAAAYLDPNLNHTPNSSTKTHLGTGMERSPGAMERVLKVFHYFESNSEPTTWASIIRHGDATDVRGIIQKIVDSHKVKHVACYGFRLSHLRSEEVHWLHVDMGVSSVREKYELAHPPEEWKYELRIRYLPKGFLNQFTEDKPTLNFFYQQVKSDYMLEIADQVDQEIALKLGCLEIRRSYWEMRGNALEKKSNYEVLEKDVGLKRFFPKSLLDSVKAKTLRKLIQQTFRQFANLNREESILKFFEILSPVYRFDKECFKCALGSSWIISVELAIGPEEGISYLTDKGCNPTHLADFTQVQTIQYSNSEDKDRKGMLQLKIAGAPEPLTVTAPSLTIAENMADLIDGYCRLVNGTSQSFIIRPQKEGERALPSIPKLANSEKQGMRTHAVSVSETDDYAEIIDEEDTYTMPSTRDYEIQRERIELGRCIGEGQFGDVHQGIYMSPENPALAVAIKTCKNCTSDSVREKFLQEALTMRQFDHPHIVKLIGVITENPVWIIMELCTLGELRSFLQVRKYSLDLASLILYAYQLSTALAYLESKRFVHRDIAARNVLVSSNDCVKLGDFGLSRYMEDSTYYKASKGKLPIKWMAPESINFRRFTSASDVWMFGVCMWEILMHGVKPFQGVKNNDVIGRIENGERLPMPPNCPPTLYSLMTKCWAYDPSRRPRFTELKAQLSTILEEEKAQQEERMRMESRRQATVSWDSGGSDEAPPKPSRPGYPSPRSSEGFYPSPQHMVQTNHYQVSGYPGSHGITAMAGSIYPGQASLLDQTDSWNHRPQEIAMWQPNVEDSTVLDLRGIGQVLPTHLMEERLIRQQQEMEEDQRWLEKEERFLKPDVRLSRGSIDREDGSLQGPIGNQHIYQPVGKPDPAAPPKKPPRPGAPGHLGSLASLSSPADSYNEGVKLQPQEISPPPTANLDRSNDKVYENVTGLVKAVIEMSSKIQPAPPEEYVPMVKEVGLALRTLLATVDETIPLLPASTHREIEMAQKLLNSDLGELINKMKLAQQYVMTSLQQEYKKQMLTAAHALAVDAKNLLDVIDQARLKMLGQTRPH
The subject of experiment [4] is Fibrinogen (Alexa647-labelled). Description: fibrinogen binders on compound microarrays, profiling panel, artefact control for SMM control-protein annotation, biochemical, small-molecule microarray, 635/667 nm fluorescence (AID 1131).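 Further: z-score merges 667 nm fluorescence with per-spot signal-to-noise over triplicate slides.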 The conditions noted are these: fibrinogen-A647 binding fluorescence, higher = more signal.
The target in experiment [5] is Follistatin (Homo sapiens) (UniProt P19883). Nature of the experiment: follistatin binders on small-molecule microarrays, primary screen, biochemical, small-molecule microarray, 635/667 nm fluorescence (AID 1132). The conditions noted are these: FST binding, 635 nm fluorescence, higher = more signal.
Chain of Follistatin (Homo sapiens) (P19883 whole entry, looked up): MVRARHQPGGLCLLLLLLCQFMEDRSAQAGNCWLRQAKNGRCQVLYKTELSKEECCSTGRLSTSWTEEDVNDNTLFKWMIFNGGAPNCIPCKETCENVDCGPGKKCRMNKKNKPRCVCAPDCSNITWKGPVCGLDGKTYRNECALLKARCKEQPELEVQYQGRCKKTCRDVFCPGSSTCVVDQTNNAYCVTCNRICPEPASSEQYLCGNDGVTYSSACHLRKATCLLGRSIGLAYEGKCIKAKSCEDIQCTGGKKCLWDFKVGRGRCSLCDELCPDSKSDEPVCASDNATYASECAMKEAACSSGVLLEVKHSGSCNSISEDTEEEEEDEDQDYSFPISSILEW
In experiment [6] the target is Fibroblast growth factor 2 (Homo sapiens) (UniProt P09038). Nature of the experiment: FGF2 binders on small-molecule microarrays, primary screen, biochemical, small-molecule microarray, 635/667 nm fluorescence (AID 1133). The conditions noted are these: small-molecule microarray binding, FGF2, fluorescence 635/667; higher = more signal.
Chain of Fibroblast growth factor 2 (Homo sapiens) (P09038 whole entry, looked up): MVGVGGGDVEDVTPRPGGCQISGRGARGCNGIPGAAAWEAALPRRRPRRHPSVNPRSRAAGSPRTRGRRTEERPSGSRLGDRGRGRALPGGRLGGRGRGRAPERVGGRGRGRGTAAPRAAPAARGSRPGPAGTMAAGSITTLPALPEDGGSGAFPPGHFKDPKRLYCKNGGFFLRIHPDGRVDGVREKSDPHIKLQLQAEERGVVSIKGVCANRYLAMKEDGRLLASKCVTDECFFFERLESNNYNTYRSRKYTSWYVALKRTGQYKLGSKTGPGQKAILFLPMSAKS
Experiment [7] is described as follows: mitochondrial membrane potential change in A549 cells, profiling panel, cell-based, JC-1 fluorescence, basal, 24 h, 100 nL (AID 1138).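 Further: A549 lung adenocarcinoma cells under basal conditions with no added stimulus; test concentration not given here.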 The conditions noted are these: higher = more signal.
In another experiment the test system is Lefty1. Description: Lefty1 binders on small-molecule microarrays, primary screen, biochemical, small-molecule microarray, 635/667 nm fluorescence (AID 1139). The conditions noted are these: small-molecule microarray binding, fluorescence 635/667; higher = more signal.
For experiment [8], the system named is wheat germ agglutinin (Triticum aestivum), Alexa647-labelled. Description: wheat germ agglutinin binders on compound microarrays, profiling panel, artefact control for SMM control-protein annotation, biochemical, small-molecule microarray, 635/667 nm fluorescence (AID 1140).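 Further: score merges 667 nm feature emission with signal to noise over triplicate slides.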 Particulars: WGA-A647 binding, 635 nm fluorescence, higher = more signal.
Experiment [9] deals with Luciferin 4-monooxygenase (Photinus pyralis) (UniProt P08659). Description: firefly luciferase enzyme inhibitors, primary screen, biochemical, luminescence, purified enzyme, 2006 set (AID 1141).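 Further: cell-free assay with purified firefly luciferase at 100 ng per well in PBS; test concentration not given here.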 The conditions noted are these: SteadyGlo luminescence, 30 min, higher = more signal, called active from +8 up or from −8 down.
Chain of Luciferin 4-monooxygenase (Photinus pyralis) (P08659 whole entry, looked up): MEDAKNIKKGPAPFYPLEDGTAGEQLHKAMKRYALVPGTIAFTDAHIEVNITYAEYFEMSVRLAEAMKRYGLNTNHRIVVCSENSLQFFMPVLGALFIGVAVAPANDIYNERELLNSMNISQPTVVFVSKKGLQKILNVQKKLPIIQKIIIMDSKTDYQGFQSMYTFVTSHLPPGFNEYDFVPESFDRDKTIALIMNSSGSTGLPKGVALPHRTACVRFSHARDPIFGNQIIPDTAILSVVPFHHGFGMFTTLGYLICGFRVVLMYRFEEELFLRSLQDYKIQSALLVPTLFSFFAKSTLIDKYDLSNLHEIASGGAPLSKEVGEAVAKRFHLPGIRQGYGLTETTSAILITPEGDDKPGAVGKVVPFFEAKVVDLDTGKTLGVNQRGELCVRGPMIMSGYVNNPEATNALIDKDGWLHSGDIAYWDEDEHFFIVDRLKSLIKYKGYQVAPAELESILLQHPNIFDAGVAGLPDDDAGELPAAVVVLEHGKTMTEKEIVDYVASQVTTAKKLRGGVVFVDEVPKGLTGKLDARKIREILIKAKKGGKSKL
The test system of experiment [10] is Wnt5a (protein binding on small-molecule microarray). Nature of the experiment: Wnt5a binders on small-molecule microarray, primary screen, biophysical, 635/667 nm fluorescence (AID 1142).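 Further: fluorescence read at 667 nm with signal to noise per printed feature.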 The conditions noted are these: 635 nm fluorescence, higher = more signal.
Experiment [11] in a line: cell viability in Huh7 cells, primary screen, cytotoxicity control for HCV replication inhibitor project, CellTiter-Glo luminescence, basal, 48 h (AID 1143).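 Further: Huh7 hepatoma cells carrying a hepatitis C replication reporter with no stimulus; test concentration not given here.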 Particulars: Huh7 HCV replicon, higher = more signal, called active from +8 up or from −8 down.
Experiment [12] is described as follows: P. aeruginosa biofilm formation inhibitors, primary screen, PAO1 strain, BacTiter-Glo luminescence, LB-PBS (AID 1144). The conditions noted are these: 12 h, higher = more signal.
A short description of experiment [13]: CREB reporter modulators without forskolin, primary screen, cell-based, PC12, CRE-LacZ reporter, unstimulated (AID 1145). The conditions noted are these: no forskolin, luminescence, 4.5 h, higher = more signal, called active from +8 up or from −8 down.
Experiment [14] is described as follows: CREB reporter modulators under forskolin, primary screen, cell-based, PC12, CRE-LacZ reporter, forskolin-stimulated (AID 1146).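 Further: PC12 cells with 6xCRE LacZ reporter stimulated by forskolin 10 µM; beta-galactosidase reporter signal reflecting CREB driven transcription.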 The conditions noted are these: luminescence, 4.5 h, higher = more signal, called active from +8 up or from −8 down.
The target of experiment [15] is Streptavidin (Streptomyces avidinii) (UniProt P22629). Description: streptavidin binders on small-molecule microarray, primary screen, artefact control for SMM compound annotation, biophysical, 635/667 nm fluorescence (AID 1147).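 Further: signal reflects streptavidin binding to arrayed compounds as a control protein.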 Particulars: streptavidin binding, higher = more signal.
Chain of Streptavidin (Streptomyces avidinii) (P22629 whole entry, looked up): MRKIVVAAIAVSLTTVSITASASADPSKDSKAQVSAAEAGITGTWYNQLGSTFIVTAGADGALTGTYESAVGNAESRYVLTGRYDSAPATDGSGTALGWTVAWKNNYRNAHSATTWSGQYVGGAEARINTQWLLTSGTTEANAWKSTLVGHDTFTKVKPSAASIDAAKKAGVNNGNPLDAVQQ
Experiment [16] is described as follows: small-molecule binders of probe aInhba, primary screen, biochemical, small-molecule microarray, 635/667 nm fluorescence (AID 1148).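 Further: score merges 667nm spot fluorescence with signal-to-noise for antibody binding to printed compounds.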 Particulars: higher = more signal.
Experiment [17] deals with Torsin-1A (Homo sapiens) (UniProt O14656). Nature of the experiment: torsin A binders from cell lysate, primary screen, small-molecule microarray, wild-type, 635/667 nm (AID 1149). The conditions noted are these: COS7 hTOR1A-WT lysate, 635 nm fluorescence, higher = more signal.
Chain of Torsin-1A (Homo sapiens) (O14656 whole entry, looked up): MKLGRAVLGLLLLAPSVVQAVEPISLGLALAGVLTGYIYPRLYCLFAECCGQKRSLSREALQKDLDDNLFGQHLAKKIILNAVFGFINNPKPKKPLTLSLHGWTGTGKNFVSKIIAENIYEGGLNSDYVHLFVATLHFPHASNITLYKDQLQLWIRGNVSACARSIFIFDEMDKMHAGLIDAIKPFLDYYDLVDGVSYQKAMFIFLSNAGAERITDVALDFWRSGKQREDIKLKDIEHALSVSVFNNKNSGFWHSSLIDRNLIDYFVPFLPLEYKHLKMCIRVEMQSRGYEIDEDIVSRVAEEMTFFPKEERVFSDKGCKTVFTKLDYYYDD
Experiment [18] has the same target. Description: small-molecule binders of mutant TOR1A in lysate, primary screen, cell lysate, small-molecule microarray, COS7 lysate, 635/667 nm fluorescence (AID 1150).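 Further: score pools 667 nm emission and signal to noise measuring lysate protein binding.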 The conditions noted are these: COS7 hTOR1A mutant lysate, 635 nm fluorescence, higher = more signal.
Experiment [19] has as its system Sonic hedgehog protein (Shh). Description: small-molecule binders of Shh protein, primary screen, biochemical, small-molecule microarray, 635/667 nm fluorescence (AID 1151).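 Further: Shh protein binding to compounds spotted on small-molecule microarray slides; score combines spot fluorescence intensity with signal-to-noise across triplicate slides.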 Particulars: small-molecule microarray binding, 635 nm fluorescence; higher = more signal.

Activity calls are given as the source filed them. Unless noted, how the calls were made is not given here.

In the case of `COC(=O)c1c(CC[C@@H](CO)NC(=O)NCCc2c[nH]c3ccccc23)oc(C(=O)Cc2ccccc2)c1C(=O)OC`, the composite z-score in experiment [1] came to 0.108; in [2], 0.27; in [3], 0.131; in [4] it was 0.273; in experiment [5], 0.368; in experiment [6], 0.251. Further, the composite z-score in the experiment with Lefty1 is 0.456; in experiment [8], 0.0707; in experiment [10], -0.229; in experiment [15], -0.322; in [16] it was -0.188; with Torsin-1A (Homo sapiens) [17] it was 0.207. Moreover, the composite z-score amounted to 0.0487 in the experiment with Torsin-1A (Homo sapiens) [18] and 0.0213 in experiment [19]. The z-score was -0.364 in experiment [7]; 0.521 (inactive) in experiment [9]; -0.195 (inactive) in [11]; 0.604 (inactive) in experiment [12]; 1.37 (inactive) in [13]; -0.713 (inactive) in experiment [14].
As to `COc1cc2c(cc1OC)CN(C(=O)[C@H]1[C@@H]3C(=O)O[C@@H](c4ccccc4)[C@@H](c4ccccc4)N3[C@@H](c3ccccc3OCCO)[C@]13C(=O)Nc1ccc(C#CCCO)cc13)CC2`, the composite z-score was found to be 1.1 in experiment [1]; 1.2 in [2]; 0.612 in experiment [3]; 0.871 in experiment [4]; 1.18 in [5]; 1.65 in [6]. In addition, the composite z-score is 1.13 in the experiment on Lefty1; 0.524 in [8]; 0.703 in experiment [10]; 0.225 in experiment [15]; -0.0567 in experiment [16]; -0.0954 with Torsin-1A (Homo sapiens) [17]. For the same compound, the composite z-score amounted to 0.142 with Torsin-1A (Homo sapiens) [18] and 1.75 in [19]. For the same compound, the z-score in experiment [7] was -0.486; in experiment [9] it was -0.255 (inactive); in experiment [11] it was -0.964 (inactive); in experiment [12], 0.677 (inactive); in [13], 0.712 (inactive); in experiment [14] it was 1.64 (inactive).
As to `COc1cc2c(cc1O)C(c1cccs1)N(Cc1cccc(OC(F)(F)F)c1)CC2` (stereo not given), the composite z-score amounted to 2.17 in [1]; 0.733 in experiment [2]; 0.758 in experiment [3]; 0.173 in experiment [4]; 0.457 in [5]; 0.252 in [6]. Further, the composite z-score with Lefty1 was -0.196; in experiment [8] it was 0.84; in [10], -0.189; in experiment [15] it was 0.403; in experiment [16] it was -0.0762; with Torsin-1A (Homo sapiens) [17], 0.288. Also, the composite z-score was 0.0814 with Torsin-1A (Homo sapiens) [18] and 0.251 in experiment [19]. Moreover, the z-score was -0.0263 in experiment [7]; -0.619 (inactive) in experiment [9]; -4.65 (inactive) in [11]; 0.284 (inactive) in [12]; -0.644 (inactive) in experiment [13]; -0.73 (inactive) in experiment [14].
Take `COC(=O)[C@@]1(Cc2ccccc2)[C@H]2c3cc(C(=O)N(C)C)n(CCc4c[nH]c5ccc(O)cc45)c3C[C@H]2CN1C(=O)c1ccccc1`: the composite z-score in [1] was 1.53; in experiment [2], 1.23; in [3] it was 0.772; in experiment [4] it was -0.0969; in experiment [5], 1.35; in experiment [6], -0.0235. The composite z-score in the experiment with Lefty1 is 0.171; in experiment [8] it was 0.173; in experiment [10] it was 0.0434; in [15], 0.0497; in [16] it was 0.0878; with Torsin-1A (Homo sapiens) [17] it was -0.343. For the same compound, the results for the composite z-score (in the experiment with Torsin-1A (Homo sapiens) [18]; in [19]) were 0.604 and 0.647, respectively. Besides, the z-score in experiment [7] was -0.409; in [9], -2.82 (inactive); in [11], -1.51 (inactive); in experiment [12], 0.562 (inactive); in experiment [13], 0.0041 (inactive); in experiment [14], 0.1 (inactive).
Turning to `CN(C)CCCC[C@@H]1NC(=O)[C@H]2C[C@@H](C(=O)NCCCCCN)[C@@H](c3cccc(OCCO)c3)N2C1=O`, the composite z-score in experiment [1] is 2.91; in experiment [2], 1.12; in experiment [3], 0.297; in experiment [4] it was 1.01; in [5], 1.38; in experiment [6], 1.22. Besides, the composite z-score in the experiment on Lefty1 turned out to be 1.66; in experiment [8], 1.48; in experiment [10], 0.456; in [15] it was 1.13; in experiment [16] it was 0.495; in the experiment with Torsin-1A (Homo sapiens) [17] it was 1.99. Further, the results for the composite z-score (with Torsin-1A (Homo sapiens) [18]; in experiment [19]) were 2.15 and 1.28, respectively. Moreover, the z-score in experiment [7] was 0.129; in experiment [9] it was -0.69 (inactive); in experiment [11], -1.01 (inactive); in experiment [12] it was 0.767 (inactive); in experiment [13], 0.155 (inactive); in experiment [14], 0.421 (inactive).
